Measured values reported in PubChem BioAssay AID1159580 (chemical genetic matrix, 2015).
Among all 5,500 compounds or so, about 2,000 (36%) were called active. Inconclusive results (about 18%) are left out. This is one part of the list. A number with no mark means an inactive call. Cut-off read from the data, not from the text of the source: active = normalized growth mostly below about 0.91 (no sharp cut-off); inconclusive = no clear call, values can overlap the other calls; inactive = mostly above about 0.92.

Assay: chemical genetic growth profiling, strain panel (AID 1159580);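 note: tested at 20 µM; growth read once vehicle control cultures reached saturation at 30 °C; 1 = growth at the plate median or of vehicle wells; lower values mean less growth of the strain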
Conditions: growth OD

Compound: C[C@]12CCC3c4ccc(O)cc4CCC3C1CCC2=O (stereo partly drawn)
- normalized growth (S. cerevisiae deletion strains, locus YJR066W, strain TOR1, active compounds read low): 0.953
- normalized growth (S. cerevisiae deletion strains, locus YJR075W, strain HOC1, active compounds read low): 0.977
- normalized growth (S. cerevisiae deletion strains, locus YKL009W, strain mrt4, active compounds read low): 0.905
- normalized growth (S. cerevisiae deletion strains, locus YKL068W, active compounds read low): 1
- normalized growth (S. cerevisiae deletion strains, locus YKL085W, strain MDH1 (second series), active compounds read low): 1.02
- normalized growth (S. cerevisiae deletion strains, locus YKL085W, strain MDH1, active compounds read low): 1.02
- normalized growth (S. cerevisiae deletion strains, locus YKL160W, strain elf1, active compounds read low): 0.994
- normalized growth (S. cerevisiae deletion strains, locus YKR001C, strain vps1, active compounds read low): 0.854 (active)
- normalized growth (S. cerevisiae deletion strains, locus YKR026C, strain gcn3, active compounds read low): 1.02
- normalized growth (S. cerevisiae deletion strains, locus YKR091W, strain srl3, active compounds read low): 1.02
- normalized growth (S. cerevisiae deletion strains, locus YLL001W, strain dnm1, active compounds read low): 1.05
- normalized growth (S. cerevisiae deletion strains, locus YLL026W, active compounds read low): 0.999
- normalized growth (S. cerevisiae deletion strains, locus YLL041C, strain sdh2, active compounds read low): 1.02
- normalized growth (S. cerevisiae deletion strains, locus YLR027C, strain aat2, active compounds read low): 0.973
- normalized growth (S. cerevisiae deletion strains, locus YLR039C, strain RIC1, active compounds read low): 0.56 (active)
- normalized growth (S. cerevisiae deletion strains, locus YLR058C, strain SHM2, active compounds read low): 0.97
- normalized growth (S. cerevisiae deletion strains, locus YLR102C, strain apc9, active compounds read low): 1
- normalized growth (S. cerevisiae deletion strains, locus YLR113W, strain HOG1, active compounds read low): 0.98
- normalized growth (S. cerevisiae deletion strains, locus YLR221C, strain rsa3, active compounds read low): 1
- normalized growth (S. cerevisiae deletion strains, locus YLR258W, strain gsy2, active compounds read low): 0.975
- normalized growth (S. cerevisiae deletion strains, locus YLR262C, strain YPT6 (second series), active compounds read low): 0.609 (active)
- normalized growth (S. cerevisiae deletion strains, locus YLR262C, strain YPT6, active compounds read low): 0.558 (active)
- normalized growth (S. cerevisiae deletion strains, locus YLR268W, strain sec22, active compounds read low): 0.976
- normalized growth (S. cerevisiae deletion strains, locus YLR320W, strain mms22, active compounds read low): 0.873 (active)
- normalized growth (S. cerevisiae deletion strains, locus YLR330W, strain CHS5, active compounds read low): 1
- normalized growth (S. cerevisiae deletion strains, locus YLR342W, strain FKS1 (second series), active compounds read low): 0.882
- normalized growth (S. cerevisiae deletion strains, locus YLR342W, strain FKS1, active compounds read low): 1
- normalized growth (S. cerevisiae deletion strains, locus YLR357W, strain rsc2, active compounds read low): 1.04
- normalized growth (S. cerevisiae deletion strains, locus YLR370C, strain arc18, active compounds read low): 1.02
- normalized growth (S. cerevisiae deletion strains, locus YLR371W, strain rom2, active compounds read low): 1.02
- normalized growth (S. cerevisiae deletion strains, locus YLR384C, strain iki3, active compounds read low): 1.02
- normalized growth (S. cerevisiae deletion strains, locus YLR418C, strain cdc73, active compounds read low): 0.985
- normalized growth (S. cerevisiae deletion strains, locus YML016C, strain PPZ1, active compounds read low): 0.986
- normalized growth (S. cerevisiae deletion strains, locus YML032C, strain rad52, active compounds read low): 0.924
- normalized growth (S. cerevisiae deletion strains, locus YML120C, strain ndi1, active compounds read low): 1.03
- normalized growth (S. cerevisiae deletion strains, locus YML124C, strain tub3, active compounds read low): 1.02
- normalized growth (S. cerevisiae deletion strains, locus YMR058W, strain fet3, active compounds read low): 0.928
- normalized growth (S. cerevisiae deletion strains, locus YMR078C, strain ctf18, active compounds read low): 0.987
- normalized growth (S. cerevisiae deletion strains, locus YMR125W, strain sto1, active compounds read low): 1.06
- normalized growth (S. cerevisiae deletion strains, locus YMR129W, active compounds read low): 1.02
- normalized growth (S. cerevisiae deletion strains, locus YMR205C, strain PFK2, active compounds read low): 1.03
- normalized growth (S. cerevisiae deletion strains, locus YMR223W, strain ubp8, active compounds read low): 0.987
- normalized growth (S. cerevisiae deletion strains, locus YMR231W, strain pep5, active compounds read low): 0.993
- normalized growth (S. cerevisiae deletion strains, locus YMR307W, strain GAS1, active compounds read low): 0.797
- normalized growth (S. cerevisiae deletion strains, locus YNL067W, strain RPL9B, active compounds read low): 1
- normalized growth (S. cerevisiae deletion strains, locus YNL071W, strain lat1, active compounds read low): 0.937
- normalized growth (S. cerevisiae deletion strains, locus YNL183C, strain NPR1, active compounds read low): 0.936
- normalized growth (S. cerevisiae deletion strains, locus YNL209W, strain ssb2, active compounds read low): 1.02
- normalized growth (S. cerevisiae deletion strains, locus YNL233W, strain BNI4, active compounds read low): 0.976
- normalized growth (S. cerevisiae deletion strains, locus YNL248C, strain rpa49, active compounds read low): 0.956
- normalized growth (S. cerevisiae deletion strains, locus YNL250W, strain rad50, active compounds read low): 0.922
- normalized growth (S. cerevisiae deletion strains, locus YNL271C, strain bni1, active compounds read low): 0.966
- normalized growth (S. cerevisiae deletion strains, locus YNL298W, strain CLA4, active compounds read low): 0.902 (active)
- normalized growth (S. cerevisiae deletion strains, locus YNL307C, strain MCK1, active compounds read low): 0.96
- normalized growth (S. cerevisiae deletion strains, locus YNL322C, strain KRE1 (second series), active compounds read low): 1.05
- normalized growth (S. cerevisiae deletion strains, locus YNL322C, strain KRE1, active compounds read low): 1.01
- normalized growth (S. cerevisiae deletion strains, locus YNR049C, strain mso1, active compounds read low): 1.03
- normalized growth (S. cerevisiae deletion strains, locus YNR052C, strain pop2, active compounds read low): 0.917
- normalized growth (S. cerevisiae deletion strains, locus YOL006C, strain TOP1, active compounds read low): 0.838
- normalized growth (S. cerevisiae deletion strains, locus YOL012C, strain htz1): 1.42
- normalized growth (S. cerevisiae deletion strains, locus YOL147C, strain pex11, active compounds read low): 1
- normalized growth (S. cerevisiae deletion strains, locus YOR001W, strain rrp6, active compounds read low): 0.946
- normalized growth (S. cerevisiae deletion strains, locus YOR061W, strain CKA2, active compounds read low): 0.969
- normalized growth (S. cerevisiae deletion strains, locus YOR069W, strain VPS5, active compounds read low): 1
- normalized growth (S. cerevisiae deletion strains, locus YOR070C, strain gyp1, active compounds read low): 0.997
- normalized growth (S. cerevisiae deletion strains, locus YOR080W, strain dia2, active compounds read low): 1.02
- normalized growth (S. cerevisiae deletion strains, locus YOR083W, strain WHI5, active compounds read low): 0.98
- normalized growth (S. cerevisiae deletion strains, locus YOR106W, strain vam3, active compounds read low): 1.02
- normalized growth (S. cerevisiae deletion strains, locus YOR136W, strain idh2, active compounds read low): 0.991
- normalized growth (S. cerevisiae deletion strains, locus YOR144C, strain elg1, active compounds read low): 0.999
- normalized growth (S. cerevisiae deletion strains, locus YOR184W, strain ser1, active compounds read low): 0.714 (active)
- normalized growth (S. cerevisiae deletion strains, locus YOR231W, strain MKK1, active compounds read low): 0.969
- normalized growth (S. cerevisiae deletion strains, locus YOR265W, strain rbl2, active compounds read low): 1
- normalized growth (S. cerevisiae deletion strains, locus YOR270C, strain vph1, active compounds read low): 0.831
- normalized growth (S. cerevisiae deletion strains, locus YOR290C, strain snf2, active compounds read low): 0.941
- normalized growth (S. cerevisiae deletion strains, locus YOR316C, strain cot1, active compounds read low): 0.991
- normalized growth (S. cerevisiae deletion strains, locus YPL051W, strain arl3, active compounds read low): 0.934
- normalized growth (S. cerevisiae deletion strains, locus YPL055C, strain LGE1, active compounds read low): 0.863
- normalized growth (S. cerevisiae deletion strains, locus YPL078C, strain atp4, active compounds read low): 0.954
- normalized growth (S. cerevisiae deletion strains, locus YPL106C, strain sse1, active compounds read low): 1.03
- normalized growth (S. cerevisiae deletion strains, locus YPL240C, strain hsp82, active compounds read low): 1.01
- normalized growth (S. cerevisiae deletion strains, locus YPL256C, strain CLN2, active compounds read low): 1.02
- normalized growth (S. cerevisiae deletion strains, locus YPR119W, strain clb2, active compounds read low): 1
- normalized growth (S. cerevisiae deletion strains, locus YPR141C, strain kar3, active compounds read low): 1
- normalized growth (S. cerevisiae deletion strains, locus YPR163C, strain tif3, active compounds read low): 0.927
- normalized growth (S. cerevisiae deletion strains, locus YPR167C, strain met16, active compounds read low): 0.998
- normalized growth (S. cerevisiae deletion strains, strain wtn01, active compounds read low): 0.967
- normalized growth (S. cerevisiae strains, strain wild type, active compounds read low): 1
